PP5 inh = inhibitors of human protein phosphatase 5 (PP5). purified PP5c, OMFP substrate fluorescence. inhibition, % at 6.7 µM. hit rate 0.18% among 320,000;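 active = inhibition above the campaign's mean inhibition across all tested compounds plus 3 SD, cut at about 9.5% in these data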
Target sequence (P53041 whole entry, looked up): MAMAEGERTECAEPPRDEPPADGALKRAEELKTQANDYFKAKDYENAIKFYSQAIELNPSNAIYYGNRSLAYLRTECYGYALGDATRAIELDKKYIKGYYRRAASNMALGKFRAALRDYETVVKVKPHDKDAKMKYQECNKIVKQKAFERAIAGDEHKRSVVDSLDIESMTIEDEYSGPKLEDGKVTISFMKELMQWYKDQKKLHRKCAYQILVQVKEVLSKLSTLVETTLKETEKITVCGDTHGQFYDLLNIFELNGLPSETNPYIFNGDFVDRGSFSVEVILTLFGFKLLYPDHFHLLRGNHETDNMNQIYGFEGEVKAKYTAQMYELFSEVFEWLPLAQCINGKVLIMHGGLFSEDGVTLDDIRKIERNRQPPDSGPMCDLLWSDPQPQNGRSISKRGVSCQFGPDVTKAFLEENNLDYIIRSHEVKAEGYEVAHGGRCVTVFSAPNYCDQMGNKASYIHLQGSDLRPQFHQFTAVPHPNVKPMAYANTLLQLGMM
Rev-erbA mod = modulators of human Rev-erb alpha DNA binding | P20393 | hit rate 0.79% among 370,000 | activity, % at 10 µM | AID 1259318 | Rev-erbα–FITC-DNA binding, fluorescence polarization, 90 min;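 active = activity above about 14%, limit read from the data; passing the limit was not always enough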
GASC-1 inh = inhibitors of human GASC-1 (JMJD2C) demethylase. Q9H3R0. inhibition, % at 2.35 µM. GST-JMJD2C(1-420) H3K9me3 demethylation, DELFIA europium. hit rate 0.069% among 330,000;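 active = more than half of a compound's replicate wells show inhibition beyond 50%, single wells judged on their own value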;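 note: signal counts dimethyl H3K9 product captured on neutravidin plate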
proKLK7 act = activates the human kallikrein-7 zymogen | purified proKLK7, EDANS-DABCYL substrate fluorescence; 100% is mature enzyme control, 0% vehicle | hit rate 0.9% among 370,000 | activation, % at 7 µM | P49862;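 active = activation above the mean of all tested compounds plus 3 SD, computed per campaign excluding outliers beyond control limits, cut at about 13% in these data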
Target sequence (P49862 whole entry, looked up): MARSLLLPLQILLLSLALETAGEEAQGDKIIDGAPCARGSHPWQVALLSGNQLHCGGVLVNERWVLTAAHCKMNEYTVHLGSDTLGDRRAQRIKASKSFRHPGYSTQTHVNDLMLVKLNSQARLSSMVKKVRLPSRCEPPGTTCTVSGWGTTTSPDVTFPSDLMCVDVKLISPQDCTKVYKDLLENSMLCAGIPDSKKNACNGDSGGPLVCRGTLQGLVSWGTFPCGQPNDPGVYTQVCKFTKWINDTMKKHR
PP1 inh = PP1-alpha (human) inhibition in PP5 counter-screen; hit rate 0.9% among 320,000; inhibition, % at 6.7 µM; purified PP1alpha, OMFP fluorescence;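 active = inhibition above the mean inhibition of all tested compounds plus 3 SD, computed separately for each screening campaign, cut at about 15% in these data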
PG9 Ab binder = PG9 antibody binding by small molecule; TR-FRET gp120-PG9 antibody binding; inhibition, % at 6.7 µM; hit rate 0.43% among 360,000; AID 624416; in the data active = inhibition above about 8.5%
NR1D1 mod conf = Rev-erb alpha (human) modulation, hit confirmation. shares compounds with Rev-erbA mod. Rev-erb alpha FITC-DNA binding, fluorescence polarization, 90 min. activation, % at 25 µM. hit rate 61% among 3,000. AID 1259319;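 active = activation at or above a set limit, or at least 3 SD above the negative control mean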
RORg DNA counter = counter-screen for Rev-erb alpha modulators: RORgamma DNA binding | hit rate 8% among 910 | IC50, µM | purified RORgamma protein-FITC-DNA binding, fluorescence polarization | shares compounds with Rev-erbA mod;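 active = Compounds whose fitted half-maximal concentration for disrupting protein-DNA binding is below 10 micromolar; the record names Rev-erb in its text, so the target is in doubt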
Numbers stand for hits; 0 = inactive; - = no result given. Only some compounds are listed: those with a hit (about 2.8% of all), similar ones and a draw of the others.

SMILES | PP5 inh | Rev-erbA mod | GASC-1 inh | proKLK7 act | PP1 inh | PG9 Ab binder | NR1D1 mod conf | others
COc1cccc2c1[C@H](/C=C/c1ccccc1)[C@@H]([C@H](O)COC(C)=O)OC2 | - | 0 | - | 0 | - | - | -
COCCCNc1nc2c(-c3ccc(C)cc3)nnn2c2ccccc12 | 0 | 65 | 0 | 0 | 0 | 0 | 35 | RORg DNA counter=0
COc1ccc(-n2c(COc3ccccc3)nnc2SCC(=O)Nc2ccc(OCc3ccccc3)cc2)cc1 | - | 0 | - | 0 | - | - | -
C[C@H](CO)N1C[C@H](C)[C@@H](CN(C)C(=O)c2ccncc2)OCc2cn(nn2)CCCC1=O | - | 0 | - | 0 | - | 0 | -
COC(=O)c1cccc(CC2(C)C(=O)Nc3ccc(OC(F)(F)F)cc32)c1 (centres undefined) | - | 18.3 | - | 0 | - | 0 | 14.6
COc1ccc(N=Nc2cc(C)ccc2O)cc1 | 0 | 0 | 0 | 0 | 0 | 0 | -
CCOC(=O)COc1c(Cl)cc(C2NC(=S)NC(c3ccccc3)=C2C(C)=O)cc1OCC (centres undefined) | 0 | 34 | 0 | 0 | 0 | 0 | 31 | RORg DNA counter=0
COC(=O)N/N=C/c1cc(N=Nc2ccccc2)ccc1O | 0 | 0 | 0 | 0 | 0 | 0 | -
N#Cc1c(N)nc(Sc2ccc(Cl)cc2)c(C#N)c1-c1ccccc1Cl | 0 | 63.5 | 0 | 0 | 0 | 0 | 43.3 | RORg DNA counter=0
CCOC(=O)c1ccc(CNC(=O)CSc2nc(NC(=O)c3ccccc3)c3c(C)c(C)oc3n2)cc1 | 0 | 27.2 | 0 | 0 | 0 | 0 | 36.6 | RORg DNA counter=0
Cc1ccc(C(=O)Nc2ccc3ccccc3c2)cc1 | 0 | 0 | 0 | 0 | 0 | 0 | -
COc1ccc(-n2nc3ccc(NS(C)(=O)=O)cc3n2)cc1Cl | 0 | 23 | - | 0 | 0 | 0 | 18
O=C(CSc1ncnc2c1sc1ccccc12)Nc1ccc(Br)cc1 | 0 | 293.1 | 0 | 0 | 0 | 0 | 195.4 | RORg DNA counter=0
O=S1(=O)c2ccc(N3CCC[C@@H]3CO)cc2O[C@H]2CCN1C2 | - | 0 | - | 0 | - | - | -
O=C(c1ccccc1F)N1C(=O)c2cccc3cccc1c23 | 0 | 24.8 | 0 | 0 | 0 | 0 | 0
CCOc1cc2[nH]c(=S)n(CCC(=O)N3CCc4ccccc4C3)c(=O)c2cc1OCC | 0 | 59 | 0 | 0 | 0 | 0 | 62 | RORg DNA counter=0
Cc1c(C(C)(C)C)sc(=NC(=O)c2ccccc2O)n1C | 0 | 21.0 | 0 | 0 | 0 | 0 | 0
O=C(CCc1ccccc1)N[C@H]1[C@H](OCc2ccccc2)CCC[C@@]12C(=O)N(Cc1ccccc1)c1ccc(-c3ccccn3)cc12 | - | 0 | - | 0 | - | - | -
CCc1nnc2sc(-c3ccc(NC(=O)c4ccc5c(c4)OCCO5)cc3)nn12 | 0 | 92 | 0 | 0 | 0 | 0 | 58
CCCCCCn1c(-c2ccc(Cl)cc2Cl)csc1=Nc1ccccc1 | - | 0 | - | 0 | - | - | -
O=C(Nc1ccccc1)OCCN1C(=O)CCC12CCC(c1ccc(Cl)cc1)CC2 (centres undefined) | - | 0 | - | 0 | - | - | -
Cc1cc(CN2CCOCC2)c(O)c(C2(C)CCCCC2)c1 | 0 | 18.4 | 0 | 0 | 0 | 0 | 24.0
O=C(Nc1ccc2c(c1)COC2=O)c1ccc(Cl)c(Cl)c1 | 0 | 48 | 0 | 0 | 0 | 0 | 27
COc1ccc(-c2cc(C(=O)Nc3ccc(Br)cc3)no2)cc1 | 0 | 35 | 0 | 0 | 0 | 0 | 0
COC(=O)CSc1ncccc1-c1nc2ccccc2[nH]1 | 0 | 0 | 0 | 0 | 0 | 0 | -
SMILES | PP5 inh | Rev-erbA mod | GASC-1 inh | proKLK7 act | PP1 inh | PG9 Ab binder | NR1D1 mod conf | others
CCOc1ccc(CCNC(=O)c2ccc(Oc3ccccc3)cc2)cc1OCC | - | 0 | - | - | - | - | -
CCCCCCSc1ccc(-c2nc3cnccn3c2NCCCC)cc1 | - | 25 | 0 | 0 | - | 0 | 0
CSC1=C(C#N)C(c2ccc(Cl)cc2)C2=C(CC(C)(C)CC2=O)N1 (centres undefined) | 0 | 0 | 0 | 0 | 0 | 0 | -
COc1ccc2oc(=O)c(-c3cn4ccc(C)cc4n3)cc2c1 | 0 | 76 | 0 | 0 | 0 | 0 | 0
COCCCNC(=S)N/N=C/c1ccc(N(C)C)cc1Cl | 0 | 0 | 0 | 0 | 0 | 0 | -
Cc1nc(SCC(=O)NCC2CCCO2)c2oc3ccccc3c2n1 (centres undefined) | 0 | 0 | 0 | 0 | 0 | 0 | -
CCCCNc1c(-c2ccc(Sc3ccc(OC)cc3)cc2)nc2cc(C)ccn12 | - | 21 | 0 | 0 | - | 0 | 0
Cc1ccc(C)c(NC(=O)CN(C)C(=O)c2ccc(-c3ccc(Cl)cc3)o2)c1 | 0 | 25.6 | 0 | 0 | 0 | 0 | 17.8
CCNC(=S)NNC(=O)c1cccs1 | 0 | 0 | 0 | 0 | 0 | 0 | -
Cc1ccc(O)c(N=Nc2nccs2)c1 | 0 | 20.2 | 0 | 0 | 0 | 0 | 0
CCOC(=O)Nc1ccc2c(COC(=O)CN(C)S(=O)(=O)c3ccc(C)cc3)cc(=O)oc2c1 | 0 | 46 | 0 | 0 | 0 | 0 | 0
CCOC(=O)c1c(-c2ccc(-c3ccccc3)cc2)csc1NC(=O)c1cccc(N2C(=O)CCC2=O)c1 | 0 | 43 | 0 | 0 | 0 | 0 | 29
O=C(N[C@H](C(=O)N1CCC[C@H]1C(=O)NCCc1ccccc1Cl)c1ccccc1)C1CCCC1 | - | 0 | - | 0 | - | 0 | -
Cc1cc(C(=O)NCC(=O)O)c(C)o1 | 0 | 0 | 0 | 0 | 0 | 0 | -
CCOC(=O)c1nn(-c2ccc(C)cc2)c(=O)cc1OCC(=O)Nc1cc(C)ccc1OC | 0 | 0 | 0 | 0 | 0 | 0 | -
CCc1nc2c(c(SC)nn2-c2ccccc2)c(N)c1C(=O)OC | 0 | 25.9 | 0 | 0 | 0 | 0 | 0
COc1ccc(CC(=O)Nc2nn(C)c3nc4c(C)cccc4cc23)cc1 | 0 | 28 | 0 | 0 | 0 | 0 | 0
Cc1ccc(C(c2sc3nc(C)nn3c2O)N2CCN(CCO)CC2)cc1 (centres undefined) | 0 | 17.0 | 0 | 0 | 0 | 0 | 0
COc1ccc2cc3cc(C(=O)NCCc4ccc(OC)c(OC)c4)oc3nc2c1 | 0 | 0 | 0 | 0 | 0 | 0 | -
C=CCN1CC(COCc2ccccc2)OCCS1(=O)=O (centres undefined) | - | 0 | - | 0 | - | 0 | -
Cc1ccc(-n2ncc(Br)c(Br)c2=O)cc1 | - | - | 0 | - | - | - | -
CCCCOc1ccc(C(=O)n2ccc3ccc(-c4ccc5ccn(Cc6ccccc6)c5c4)cc32)cc1 | - | 39.6 | - | 0 | - | - | 44.6 | RORg DNA counter=0

High-throughput results deposited in PubChem BioAssay by several laboratories.
